Test results published in PubChem BioAssay (NCATS).
Several values for one entry are separate records, joined by “and”; a condition that tells them apart may be missing. Equal values may be shown once. Results filed as inconclusive are left out. Activity calls are given as the source filed them. Unless noted, calls follow the shape of the dose curve; as a rule, active = well fitted curve in the direction sought with a large enough effect; inconclusive = small, poorly fitted or top-dose-only effect, or another doubt; inactive = no such curve, though single readings can be large; an effect the other way counts as inactive or inconclusive.

Experiments:
[1] = Cell Viability - Jurkat (AID 426;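 active = dose-dependent loss of cell ATP signal giving a full or clear fitted curve, ranked by lower potency value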; also: potency is read from the fitted curve at half-maximal effect); conditions: qHTS
In short: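 Cytotoxicity was scored as loss of cellular ATP, measured by luciferase-based luminescence, in Jurkat clone E6-1 cells after 40 h compound treatment; tamoxifen and doxorubicin served as positive controls.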

[2] = Cell Viability - Hek293 (AID 427;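 active = compounds whose dose-response curve shows a full or clear partial loss of cell viability, called from curve shape rather than a numeric limit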;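 also: potency is read from the fitted curve at half-maximal effect; cells exposed to compound for 40 hours at 37 °C before reading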); conditions: qHTS
In short: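 HEK293 cells in complete medium were exposed to compound for 40 hr at 37 °C, then cellular ATP was read by CellTiter-Glo luminescence. Data were normalized to DMSO (basal) and 100 uM tamoxifen (100% inhibition), and AC50 came from Hill fits.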

[3] = Cell Viability - HepG2 (AID 433; calls by dose curve;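 also: potency is read from the fitted curve at half-maximal effect; potency for ATP loss meaning cytotoxicity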); conditions: qHTS
In short: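 HepG2 hepatocellular carcinoma cells (1500/well) were treated with compounds for 40 h at 37 °C in complete medium; intracellular ATP was read by CellTiter-Glo luminescence. Data were normalized to DMSO and 100 uM tamoxifen, and AC50 came from Hill fits.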

[4] = Cell Viability - SK-N-SH (AID 435; calls by dose curve;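 also: potency is read from the fitted curve at half-maximal effect; compound exposure lasted 40 h at 37 °C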); conditions: SK-N-SH neuroblastoma cell viability qHTS
In short: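 SK-N-SH human neuroblastoma cells (1500/well) were exposed to compounds in complete medium for 40 h at 37 °C, and intracellular ATP was then measured by CellTiter-Glo luminescence. AC50 was taken from Hill fits, normalized to DMSO and 100 uM tamoxifen.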

[5] = target: Mitogen-activated protein kinase 10 (Mus musculus) (UniProt Q61831); experiment: JNK3 AlphaScreen Assay (AID 530; active = well fitted curve in either direction with a large enough effect, not every such curve was filed as active;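 also: kinase came from lysate of stimulated human HepG2 cells; signal reports phosphorylation of biotinylated GST-cJun 1-79 at Ser73 with 10 µM ATP; % is scaled to controls: 0 for no effect and ±100 for the full control effect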); conditions: JNK3 lysate, c-Jun phosphorylation; series mostly up to 57.1 µM
In short: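 Kinase buffer: 20 mM Tris-HCl pH 7.6, 10 mM MgCl2, 1 mM DTT, 0.1 mM Na3VO4, 0.01% Tween-20; ATP 10 uM. Substrate biotin-GST-cJun(1-79), enzyme from activated HepG2 lysates. Detection by Ser73 phospho-antibody AlphaScreen.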

[6] = Cell Viability - NIH 3T3 (AID 541); conditions: NIH 3T3 cell viability, qHTS; activity change, negative = cytotoxicity: at 92.2 µM (top of the series);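 also: plate controls were DMSO alone for no effect and tamoxifen positive control for full effect; nearly all actives have a fitted effect of over 25% in size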
In short: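 In this cytotoxicity screen, acute toxicity is scored as an ATP drop measured by CellTiter-Glo in NIH 3T3 fibroblasts following a 40 hr, 37 °C incubation with compound.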

[7] = Cell Viability - H-4-II-E (AID 543); conditions: H-4-II-E rat hepatoma viability; series mostly up to 92.2 µM; also: % is scaled to controls: 0 for no effect and ±100 for the full control effect; nearly all actives have a fitted effect of over 35% in size
In short: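 AC50 from Hill-modelled qHTS concentration-response curves. H-4-II-E rat hepatoma cells in complete medium, 40 hr exposure at 37 °C, viability by CellTiter-Glo ATP luminescence.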

[8] = Cell Viability - Mesenchymal (AID 546); conditions: mesenchymal cells viability, qHTS; activity change, negative = cytotoxicity: at 91.7 µM (top of the series);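 also: cells exposed to compound for 40 hours before reading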
In short: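 CellTiter-Glo luminescence (intracellular ATP, 20 min room temperature) after 40 hr compound exposure at 37 °C of 1000 glomerulus-derived human kidney mesenchymal cells/well; AC50 values obtained by fitting qHTS concentration-response data to the Hill equation.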

[9] = Cellular Toxicity (caspase-3) HepG2 (AID 654); conditions: HepG2 caspase-3 activation, luminescence, 0% = DMSO only, 100% = tamoxifen; series mostly up to 92.2 µM;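 also: cells exposed to compound for 16 hours before reading; 0% = DMSO alone and 100% = caspase signal from 100 µM tamoxifen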
In short: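 Concentration-response AC50 values reflect caspase-3/7 induction in HepG2 cells after 16 hours of compound exposure, quantified by luminescence from liberated aminoluciferin and referenced to 100 uM tamoxifen as full stimulation.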

[10] = Cellular Toxicity (caspase-3) HUV-EC-C (AID 656); conditions: HUV-EC-C cells, caspase-3 activation (apoptosis), vehicle = 0, 100 µM tamoxifen = 100%; series mostly up to 92.2 µM
In short: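 HUV-EC-C endothelial cells, 1000/well, were pre-incubated 5 hr at 37°C, then exposed to compounds for 16 hr at 37°C. Caspase-Glo 3/7 luminescence was read after 20 min at room temperature. AC50 came from Hill fits, normalized to DMSO and 100 uM tamoxifen.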

[11] = Cellular Toxicity (caspase-3) BJ (AID 658); conditions: BJ fibroblasts, luminescence, normalized: DMSO 0%, staurosporine 100%; series mostly up to 91.7 µM
In short: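 Caspase-Glo 3/7 luminescence, read 1 hr after reagent at room temperature, in normal BJ fibroblasts exposed 16 hours at 37 °C. AC50 values from Hill-equation concentration-response, scaled between DMSO basal and 10 uM staurosporine as 100%.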

[12] = Cellular Toxicity (caspase-3) MRC-5 (AID 659); conditions: MRC-5 cells, luminescence, normalized: DMSO 0%, 10 µM staurosporine 100%; series mostly up to 91.7 µM
In short: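 Luminescent Caspase-Glo 3/7 read-out (1 h, room temperature) after a 16 h, 37 °C compound exposure of MRC-5 lung fibroblasts at 1500 cells/well. Concentration-response AC50 from Hill equation; 0% DMSO, 100% 10 uM staurosporine.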

[13] = Cellular Toxicity (caspase-3) Mesangial (AID 660); conditions: mesangial cells, normalized: DMSO 0%, 100 µM tamoxifen 100%; series mostly up to 91.7 µM;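 also: combined caspase 3 and 7 activity read by Caspase-Glo luminescence; cells exposed to compound for 16 h before the caspase read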
In short: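 AC50 values come from Hill-equation fits of caspase 3/7 activation, measured as Caspase-Glo luminescence in human glomerular mesangial cells exposed to compound for 16 h at 37 °C; 100% set by 100 uM tamoxifen.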

[14] = Cellular Toxicity (caspase-3) NIH 3T3 (AID 666); conditions: NIH 3T3 caspase-3 activation, apoptosis/toxicity, 0% DMSO, 100% is 100 µM tamoxifen; series mostly up to 92.2 µM;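 also: 0% = DMSO basal and 100% = 100 µM tamoxifen stimulation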
In short: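 Activity: caspase-3/7 induction, NIH 3T3 cells, 16 hr treatment at 37°C, luminescent Caspase-Glo detection; AC50 via Hill equation.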

[15] = Cellular Toxicity (caspase-3) Renal Proximal Tubule (AID 667); conditions: renal proximal tubule cells, primary cells freshly taken from rat, solvent-only wells 0%, staurosporine 100%; series mostly up to 91.7 µM;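 also: cells exposed to compound for 16 hours at 37 °C before detection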
In short: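 Primary rat proximal tubule cells, 1000/well, 5 h plating at 37 °C, then compound 16 h at 37 °C. Caspase-Glo 3/7 reagent, 1 h RT, luminescence. Normalized to DMSO (basal) and 10 uM staurosporine (100%); Hill-fit AC50.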

[16] = MultiTox-Fluor Cytotoxicity Assay - LYMP1-003 - Live Cells (AID 962); conditions: LYMP1-003 lymphoblastoid cells, MultiTox-Fluor live-cell protease fluorescence; series mostly up to 92.2 µM;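 also: 0% = DMSO only and full loss = 92 µM tetraoctylammonium bromide; cytotoxic hits lower the live-cell protease signal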
In short: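 Human lymphoblastoid line LYMP1-003 in complete culture medium, treated 16 hr with titrated compounds. Viable cells quantified via cell-permeant GF-AFC substrate fluorescence; AC50 derived by Hill fitting.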

[17] = Cell Viability - LYMP1-003 - Assay at 40 hr (AID 964); conditions: LYMP1-003 lymphoblastoid viability; series mostly up to 92.2 µM; also: % is scaled to controls: 0 for no effect and ±100 for the full control effect; nearly all actives have a fitted effect of over 60% in size
In short: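 Acute toxicity is scored as a concentration-dependent loss of intracellular ATP in LYMP1-003 cells (2500/well, complete medium) after 40 hr at 37 C, measured by CellTiter-Glo luminescence; AC50 values derive from standard Hill modelling.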

[18] = Cell Viability - LYMP2-011 (AID 969); conditions: LYMP2-011 lymphoblastoid cells viability; series mostly up to 92.2 µM;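 also: cells exposed to compound for 24 hours; 0% = DMSO only and full inhibition = 92 µM tetraoctylammonium bromide; nearly all actives have a fitted effect of over 60% in size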
In short: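 Cells seeded at 2500 per well rest 5 hr before compound addition, then incubate 24 hr at 37 C. CellTiter-Glo reagent is added for 30 min at room temperature before luminescence detection.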

[19] = qHTS Assay for Identification of Small Molecule Inducers of Hypoxia Response (AID 2120; active = well fitted curve in the direction sought with a large enough effect in the signal ratio, with a control signal flat, not every such curve was filed as active; the % refers to the signal ratio; also: 0% is about no effect); conditions: hypoxia response reporter cells, beta-lactamase ratio readout; series mostly up to 104 µM
In short: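 HRE-bla ME-180, 2500 cells/well, 0.5% dialyzed FBS medium; cpd titration, 17 h 37 degrees C; CCF4 2.5 h RT; Ex 405, Em 460/530 ratio -> %Activity, AC50.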

[20] = target: Peroxisome proliferator-activated receptor alpha (Homo sapiens) (UniProt Q07869); experiment: qHTS assay for small molecule agonists of the peroxisome proliferator-activated receptor alpha (PPARalpha) signaling pathway (AID 651778); conditions: PathHunter PPARalpha complementation, chemiluminescence, 6 h; max response: stronger effect = higher value; also: % of control where 0% means no effect
In short: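 Chemiluminescence from complemented enzyme reported PPARalpha activation in cells after 6 hr of compound treatment at 37 C. The detection reagent was incubated for 60 min at room temperature, and compounds were scored as agonists.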

Peroxisome proliferator-activated receptor alpha (Homo sapiens), sequence (Q07869 whole entry, looked up): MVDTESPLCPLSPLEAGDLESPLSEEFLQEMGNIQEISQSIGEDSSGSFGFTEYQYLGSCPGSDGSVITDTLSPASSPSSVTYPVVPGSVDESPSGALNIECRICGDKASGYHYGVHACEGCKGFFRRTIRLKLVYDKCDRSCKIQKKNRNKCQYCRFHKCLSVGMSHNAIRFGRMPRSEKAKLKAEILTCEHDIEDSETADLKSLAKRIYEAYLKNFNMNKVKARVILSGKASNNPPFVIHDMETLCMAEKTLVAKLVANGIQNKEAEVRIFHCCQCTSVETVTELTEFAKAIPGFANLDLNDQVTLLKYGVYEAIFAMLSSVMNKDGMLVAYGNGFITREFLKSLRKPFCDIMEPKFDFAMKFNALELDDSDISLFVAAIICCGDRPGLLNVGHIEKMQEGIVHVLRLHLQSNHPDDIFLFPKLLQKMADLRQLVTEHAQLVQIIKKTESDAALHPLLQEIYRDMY

Nc1ccc(Cl)cc1Cl
inactive: Potency [1] > 92 µM | Potency [2] > 92 µM | Potency [3] > 92 µM | Potency [4] > 92 µM | Potency [5] | Potency [6] | Potency [7] | activity change, negative = cytotoxicity [8] 2.81% | outcome [9] | outcome [10] | outcome [11] | outcome [12] | outcome [13] | outcome [14] | outcome [15] | Potency [16] | Potency [17] | Potency [18] | outcome [19] | max response [20] 3.51% and 0.0732%

CN(C)C=O
inactive: Potency [1] > 92 µM | Potency [2] > 92 µM | Potency [3] > 92 µM | Potency [4] > 92 µM | Potency [5] | Potency [6] | Potency [7] | activity change, negative = cytotoxicity [8] 4.53% and 11.4% | outcome [9] | outcome [10] | outcome [11] | outcome [12] | outcome [13] | outcome [14] | outcome [15] | Potency [16] | Potency [17] | Potency [18] | outcome [19] | max response [20] 18% and -2.47% and -1.42%

Cc1noc(C)c1-c1nc(N2CCN(C)CC2)c2ccccc2n1
inactive: Potency [5]

C=CCOC(=O)c1ccccc1C(=O)OCC=C
inactive: Potency [1] > 92 µM | Potency [2] > 92 µM | Potency [3] > 92 µM | Potency [4] > 92 µM | Potency [6] | Potency [7] | activity change, negative = cytotoxicity [8] -9.3% | outcome [9] | outcome [10] | outcome [11] | outcome [12] | outcome [13] | outcome [14] | outcome [15] | Potency [16] | Potency [17] | Potency [18] | outcome [19] | max response [20] 16.2% and -0.609%

COc1ccc2nc(N)sc2c1
inactive: Potency [1] > 92 µM | Potency [2] > 92 µM | Potency [3] > 92 µM | Potency [4] > 92 µM | Potency [5] | Potency [6] | Potency [7] | activity change, negative = cytotoxicity [8] -1.25% | outcome [9] | outcome [10] | outcome [11] | outcome [12] | outcome [13] | outcome [14] | outcome [15] | Potency [16] | Potency [17] | Potency [18] | outcome [19] | max response [20] -0.146% and -0.816%

CN(C)C(=O)c1ccc(-c2cc(NCc3ccccc3)ncn2)cc1
inactive: Potency [5]

O=C(O)CC(C(=O)O)C(CC(=O)O)C(=O)O (centres undefined)
inactive: Potency [1] > 92 µM | Potency [2] > 92 µM | Potency [3] > 92 µM | Potency [4] > 92 µM | Potency [5] | Potency [6] | Potency [7] | activity change, negative = cytotoxicity [8] -11.1% | outcome [9] | outcome [10] | outcome [11] | outcome [12] | outcome [13] | outcome [14] | outcome [15] | Potency [16] | Potency [17] | Potency [18] | outcome [19] | max response [20] -1.2% and -0.001%

COc1ccc2[nH]cc(CCNc3ncncc3-c3ccccc3C)c2c1
inactive: Potency [5]

Cc1ccccc1C
inactive: Potency [1] > 92 µM | Potency [2] > 92 µM | Potency [3] > 92 µM | Potency [4] > 92 µM | Potency [6] | Potency [7] | activity change, negative = cytotoxicity [8] -15.1% and 9.28% | outcome [9] | outcome [10] | outcome [11] | outcome [12] | outcome [13] | outcome [14] | outcome [15] | Potency [16] | Potency [17] | Potency [18] | outcome [19] | max response [20] 1.03% and -0.383%

CN(C)c1nc(-c2ccc3c(c2)OCO3)nc2ccccc12
inactive: Potency [5]

O=NO
inactive: Potency [1] > 92 µM | Potency [2] > 92 µM | Potency [3] > 92 µM | Potency [4] > 92 µM | Potency [5] | Potency [6] | Potency [7] | activity change, negative = cytotoxicity [8] -3.1% and 3.16% | outcome [9] | outcome [10] | outcome [11] | outcome [12] | outcome [13] | outcome [14] | outcome [15] | Potency [16] | Potency [17] | Potency [18] | outcome [19] | max response [20] 0.744% and -3.6%

C1OCOCO1
inactive: Potency [1] > 92 µM | Potency [2] > 92 µM | Potency [3] > 92 µM | Potency [4] > 92 µM | Potency [5] | Potency [6] | Potency [7] | activity change, negative = cytotoxicity [8] -5.36% | outcome [9] | outcome [10] | outcome [11] | outcome [12] | outcome [13] | outcome [14] | outcome [15] | Potency [16] | Potency [17] | Potency [18] | outcome [19] | max response [20] -0.344%

CC(=O)NCCNc1nc(-c2cccc(C#N)c2)nc2ccccc12
inactive: Potency [5]

COc1cccc(-c2ccc3ncnc(NCc4ccc(OC)cc4OC)c3c2)c1
inactive: Potency [5]

C/C=C\c1ccc(OC)cc1
inactive: Potency [1] > 92 µM | Potency [2] > 92 µM | Potency [3] > 92 µM | Potency [4] > 92 µM | Potency [5] | Potency [6] | Potency [7] | activity change, negative = cytotoxicity [8] -1.47% | outcome [9] | outcome [10] | outcome [11] | outcome [12] | outcome [13] | outcome [14] | outcome [15] | Potency [16] | Potency [17] | Potency [18] | outcome [19] | max response [20] -5.71%
